Source: PubChem BioAssay (National Center for Advancing Translational Sciences (NCATS))
Cycloheximide cs = Cycloheximide Counterscreen for Small Molecule Inhibitors of Shiga Toxin. max response, %. 300,000 tested, 12% active. AID 2314, 2010. cell reporter, cycloheximide protein synthesis inhibition counterscreen; in the data active = max response mostly above about 13%, no sharp cut-off; inactive = mostly below about 14%; note: read at 38.3 µM for the half of the compounds with a filed dose; 0% is about no effect
SARS PLpro yeast = qHTS of Yeast-based Assay for SARS-CoV PLP. S. cerevisiae expressing SARS-CoV PLpro, growth rescue. Potency, µM (series often up to 32.9 µM), without a hit: at the highest dose activity, positive = growth rescue, most hits filed as activators. 330,000 tested, 0.19% active. AID 485353, 2010; calls by dose curve; note: potency is the fitted concentration of half-maximal effect; 0% is about no effect; nearly all actives have a fitted effect of over 55% in size
AMA1-RON2 inh = qHTS for Inhibitors of AMA1-RON; Towards Development of Antimalarial Drug Lead: Primary Screen | 360,000 tested, 0.2% active | AlphaScreen AMA1-biotinylated RON2 peptide binding | Potency, µM (titrated, usually from 58.2 µM), inactives show top-dose activity change, negative = inhibition, usual class: inhibitors;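 note: potency is the fitted concentration of half-maximal effect; 0% = vehicle wells and -100% = peptide control; nearly all actives have a fitted effect of over 45% in size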
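AMA1 (3D7) with his tag at 25 nM final met compounds first, then biotinylated RON2 peptide at 25 nM; detection used donor plus acceptor beads, 10 µg/mL apiece, read by AlphaScreen after 30 min at room temperature.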
Pf growth 48h = Primary qHTS for delayed death inhibitors of the malarial parasite plastid, 48 hour incubation | P. falciparum luciferase growth in erythrocytes, 48 h | Potency, µM (doses to about 28.7 µM), without a hit: at the top dose activity change, negative = inhibition, hits mostly inhibitors | 310,000 tested, 5.9% active; note: potency is the fitted concentration of half-maximal effect; % is set by controls: 0 for no effect and ±100 for the full control effect
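Read-out is firefly luciferase luminescence from an integrated reporter in P. falciparum, so falling signal marks reduced parasite growth. Infected erythrocytes were at 2% hematocrit and 0.1% parasitemia (final) in Albumax-supplemented RPMI 1640.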
Pf growth 96h = Primary qHTS for delayed death inhibitors of the malarial parasite plastid, 96 hour incubation. P. falciparum luciferase reporter growth, 96 h. Potency, µM (doses to about 28.7 µM), without a hit: top-dose activity change, negative = inhibition, actives largely listed as inhibitors. 320,000 tested, 6.9% active; note: potency is the fitted concentration of half-maximal effect; % is set by controls: 0 for no effect and ±100 for the full control effect
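Two parasite generations (96 h, 37 C, 5% CO2) of compound exposure in infected erythrocytes (0.05% parasitemia, 2% hematocrit). Luciferase-reporter P. falciparum; decreased luminescence indicates inhibited growth, aimed at apicoplast-acting delayed death.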
Shiga inhibitor = A qHTS for Small Molecule Inhibitors of Shiga Toxin | Vero cells, Shiga toxin protein synthesis inhibition reporter | inhibition, % at 38.7 µM | 290,000 tested, 9.2% active | AID 2315, 2010; in the data active = inhibition mostly above about 28%, no sharp cut-off; inactive = mostly below about 43%; note: 0% is about no effect
Active calls of the source: *; [ ] = another dose, or the depositor's remark. Only some compounds are listed: those with a hit (about 19% of all), similar ones and a draw of the others. Unless noted, calls come from the whole dose curve; as a rule, active = well fitted curve in the direction sought with a large enough effect; inconclusive = small, poorly fitted or top-dose-only effect, or another doubt; inactive = no such curve, though single readings can be large; an effect the other way counts as inactive or inconclusive.

For CCOC(=O)C1=C(CSCc2ccccc2)NC(=O)NC1c1cc(C)ccc1C (stereo unspecified) the results were Cycloheximide cs -2, SARS PLpro yeast -2%, AMA1-RON2 inh -10%, Pf growth 48h 13µM* and Shiga inhibitor -20.
`Cc1cc(C(=O)CN2C(=O)NC(C)(c3ccccc3)C2=O)c(C)n1CC1CCCO1` (stereo unspecified) gave Cycloheximide cs -3, SARS PLpro yeast -13%, AMA1-RON2 inh 1%, Pf growth 48h -7%, Pf growth 96h 143% and Shiga inhibitor -7.
`O=C(N/N=C/C=C/c1ccccc1)C(O)c1ccccc1` (stereo unspecified) gave AMA1-RON2 inh 4%.
For Cc1ccc(/C=C/C(=O)NCC2COc3ccccc3O2)o1 (stereo unspecified) the results were Cycloheximide cs 16*, SARS PLpro yeast -2%, AMA1-RON2 inh -5%, Pf growth 48h -5%, Pf growth 96h inconclusive and Shiga inhibitor 18.
For COc1ccc(-c2nc(C#N)c(N3CCCCC3)o2)cc1 the results were Cycloheximide cs 2, SARS PLpro yeast -3%, AMA1-RON2 inh inconclusive, Pf growth 48h 19%, Pf growth 96h 21% and Shiga inhibitor -2.
Cc1cccc(C(=O)NCCc2ccccc2)c1 was read as Cycloheximide cs 61*, SARS PLpro yeast 1%, AMA1-RON2 inh -1%, Pf growth 96h inconclusive and Shiga inhibitor 88*.
CC(=NNC(=O)c1ccc(NS(=O)(=O)c2ccc(Br)cc2)cc1)c1cccnc1 was read as SARS PLpro yeast 2% and AMA1-RON2 inh 11%.
Screening OC1CCN(Cc2cn(Cc3ccccc3)nc2-c2cc3ccccc3o2)CC1 returned Cycloheximide cs -3, SARS PLpro yeast 0%, AMA1-RON2 inh -8%, Pf growth 48h 13µM*, Pf growth 96h -24% and Shiga inhibitor 9.
O=C(COC(=O)c1cccc(Br)c1)NC1CCCCCCC1 was read as AMA1-RON2 inh 24%.
For O=[N+]([O-])c1ccc(Nc2ccc(F)cc2)nc1 the results were Cycloheximide cs 15*, SARS PLpro yeast 7%, AMA1-RON2 inh 1%, Pf growth 48h 40%, Pf growth 96h 29% and Shiga inhibitor 32*.
Screening c1ccc2nc3c(nc2c1)c1ccccc1n3CCN1CCOCC1 returned Cycloheximide cs 14, SARS PLpro yeast -8%, AMA1-RON2 inh 6%, Pf growth 48h inconclusive and Shiga inhibitor 42*.
Screening COc1cccc(NC(=O)CN2C(=O)c3cccnc3Oc3ccc(Cl)cc32)c1 returned Cycloheximide cs 3, SARS PLpro yeast 4%, AMA1-RON2 inh 9%, Pf growth 48h 13µM*, Pf growth 96h 2% and Shiga inhibitor 12.
Screening CN(C)c1ccc([C@@H]2[C@@H]([N+](=O)[O-])[C@H]3C=Cc4ccccc4N3[C@H]2C(=O)c2ccc(Cl)cc2)cc1 returned Cycloheximide cs 21*, SARS PLpro yeast 4%, AMA1-RON2 inh inconclusive, Pf growth 48h inconclusive, Pf growth 96h inconclusive and Shiga inhibitor 22*.
Screening OC(CNc1nc(-c2cccnc2)nc2ccccc12)c1ccccc1 (stereo unspecified) returned Cycloheximide cs -6, SARS PLpro yeast -17%, AMA1-RON2 inh -19%, Pf growth 48h inconclusive, Pf growth 96h inconclusive and Shiga inhibitor -5.
For COc1ccc(-n2nc(C(=O)NCC(=O)N3CCCC3)c3ccccc3c2=O)cc1Cl the results were Cycloheximide cs -2, SARS PLpro yeast 1%, AMA1-RON2 inh -3%, Pf growth 48h 0%, Pf growth 96h inconclusive and Shiga inhibitor 2.
`Cc1cccc(NC(=O)/C(C#N)=C/c2ccccc2O)n1` gave Cycloheximide cs 40*, SARS PLpro yeast 0%, AMA1-RON2 inh 1%, Pf growth 48h 2%, Pf growth 96h 8% and Shiga inhibitor 78*.
